Source: PubChem BioAssay (several laboratories)
Rows were chosen to be rich in hits. Some 2.3% of all compounds tested hit in one or more screens of this group.
FID counter: displaces DNA intercalator in HCV helicase counter-screen; DNA fluorescent intercalator displacement, fluorescence; inhibition, % at 7.9 µM; 0.17% of 290,000 active; in the data active = inhibition above about 37%;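 also: 0% = vehicle and 100% = reference compound; higher means more ethidium bromide displaced from hairpin DNA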
PfM18AAP inh-1: PfM18AAP enzyme inhibition | recombinant PfM18AAP, H-Glu-NHMec fluorogenic cleavage | inhibition, % at 7.35 µM | 1.2% of 290,000 active | AID 1822;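 active = inhibition above the campaign mean inhibition over all tested compounds plus 3 SD, cut at about 28% in these data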;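 also: 0% = plate median of test compound wells and 100% = 2 mM ZnCl2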
Rce1 inh: inhibitors of yeast Ras-converting enzyme. Q03530. yeast membranes, quenched prenylated peptide cleavage fluorescence. calls only. 0.27% of 290,000 active. AID 2563;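 active = fall in fluorescence gain of 50% or more versus controls, with final raw signal at or below 3038400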;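 also: plate controls were neutral control wells for no effect and wells lacking membranes for full effect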
Target sequence (Q03530 whole entry, looked up): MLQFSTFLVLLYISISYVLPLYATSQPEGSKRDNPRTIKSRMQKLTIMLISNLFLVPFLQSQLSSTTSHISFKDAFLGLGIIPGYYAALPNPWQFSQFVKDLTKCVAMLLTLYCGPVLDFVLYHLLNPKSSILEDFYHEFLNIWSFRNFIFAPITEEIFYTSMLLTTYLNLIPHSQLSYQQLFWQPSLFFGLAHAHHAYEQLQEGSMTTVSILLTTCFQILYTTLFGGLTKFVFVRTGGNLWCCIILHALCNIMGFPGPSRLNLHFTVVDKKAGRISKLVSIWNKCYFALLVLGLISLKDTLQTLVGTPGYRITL
Kir21 block: inhibitors of mouse Kir2.1 inward-rectifier potassium channel. P35561. HEK293-Kir2.1, FluxOR thallium flux fluorescence; active compounds read low. 0.85% of 310,000 active. B-score at 10 µM;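 active = fluorescence ratio B-score at or below minus 3 SD of library scores, with starting-brightness B-score within 2 SD, cut at about -4.2 in these data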;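 also: channel flux triggered by added potassium and thallium sulfate stimulus; B-score of peak minus minimum fluorescence over baseline after thallium stimulus; more negative B-score means stronger Kir2.1 block with less thallium influx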
PfM18AAP inh-2: PfM18AAP inhibition, confirmation. shares compounds with PfM18AAP inh-1. recombinant PfM18AAP, H-Glu-NHMec fluorogenic cleavage. 28% of 2,400 active. inhibition, % at 7.35 µM;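 active = mean inhibition over replicate wells above the hit cutoff set for the earlier primary screen, cut at about 29% in these data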;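 also: 0% = median of test compound wells and 100% = 2 mM ZnCl2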
CTSL1 counter: counter-screen for PFM18AAP inhibitors: confirmation of human cathepsin L inhibitors; shares compounds with PfM18AAP inh-1; inhibition, % at 5.96 µM; 2,400 tested, under 10 active; purified cathepsin L1, Z-Leu-Arg-MCA fluorescence; AID 2178;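 active = average inhibition across replicates above the hit cutoff set in the earlier primary screen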;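 also: 0% = median of test compound wells and 100% = Z-Phe-Ala-diazomethylketone 1 µM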
Target sequence (P07711 whole entry, looked up): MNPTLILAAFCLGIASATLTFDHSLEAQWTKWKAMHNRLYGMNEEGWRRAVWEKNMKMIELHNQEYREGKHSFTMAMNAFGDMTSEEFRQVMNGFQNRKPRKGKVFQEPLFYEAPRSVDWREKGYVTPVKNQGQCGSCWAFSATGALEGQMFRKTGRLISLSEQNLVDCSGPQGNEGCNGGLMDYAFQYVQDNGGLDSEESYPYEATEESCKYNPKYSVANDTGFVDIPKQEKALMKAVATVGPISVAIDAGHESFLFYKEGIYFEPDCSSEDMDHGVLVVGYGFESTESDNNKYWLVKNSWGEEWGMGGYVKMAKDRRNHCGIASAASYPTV
An asterisk follows results filed as active.

COc1ccc(N2C(=O)C(Cl)=C(N3CCOCC3)C2=O)cc1 was read as FID counter -8.5, PfM18AAP inh-1 32.8*, Rce1 inh inactive, Kir21 block 2.63, PfM18AAP inh-2 -5.1 and CTSL1 counter 24.6*.
For CCC1CCCCN1CCCNC(=O)CCC(=O)N1CC(C)Oc2ccccc21 (configuration not stated) the results were FID counter 0.1, PfM18AAP inh-1 -1.1, Rce1 inh inactive and Kir21 block 0.78.
N/C(Cn1cncn1)=N\OC(=O)c1ccc(Cl)cc1 was read as FID counter -3.4, PfM18AAP inh-1 5.0, Rce1 inh inactive and Kir21 block 0.02.
C(#Cc1ccccc1)CN1CCCCC1 was read as FID counter 3.4, PfM18AAP inh-1 -5.0, Rce1 inh inactive and Kir21 block 0.46.
NC(=S)NNC(=O)c1cccc(Br)c1 was read as FID counter -6.7, PfM18AAP inh-1 22.5, Rce1 inh inactive and Kir21 block -0.38.
Cc1cc(-c2ccc(C)c(S(=O)(=O)NCC3CCN(Cc4ccccc4F)CC3)c2)on1 was read as FID counter 20.4, PfM18AAP inh-1 -8.9, Rce1 inh inactive and Kir21 block -1.08.
N#Cc1c(/N=C/C=C/c2ccccc2)sc2c1CCCC2 was read as FID counter -4.5, PfM18AAP inh-1 34.9*, Rce1 inh inactive, Kir21 block 0.09, PfM18AAP inh-2 -34.9 and CTSL1 counter 3.4.
Cc1ccc(C(c2c(C)[nH][nH]c2=O)c2c(C)[nH][nH]c2=O)cc1[N+](=O)[O-] was read as FID counter -2.5, PfM18AAP inh-1 33.8*, Rce1 inh inactive, Kir21 block -0.02, PfM18AAP inh-2 23.2 and CTSL1 counter 1.6.
COc1cc(C2C(C(=O)c3cccs3)=C(O)C(=O)N2c2cc(C)on2)ccc1O (configuration not stated) was read as FID counter 11.4, PfM18AAP inh-1 55.4*, Rce1 inh inactive, Kir21 block 0.39, PfM18AAP inh-2 -47.5 and CTSL1 counter -3.4.
Screening Cc1nonc1C(=O)N/N=C/c1ccc(O)c(O)c1 returned FID counter 0.5, PfM18AAP inh-1 66.2*, Rce1 inh inactive, Kir21 block -0.91, PfM18AAP inh-2 65.6* and CTSL1 counter -0.9.
For CCN(CCCNC(=O)CCNC(=O)Cn1cnc2ccccc2c1=O)c1cccc(C)c1 the results were FID counter -15.0, PfM18AAP inh-1 53.3*, Rce1 inh inactive, Kir21 block -0.01, PfM18AAP inh-2 -25.3 and CTSL1 counter -1.6.
COc1ccccc1/C=C/C(=O)OC(C)CN1CCOCC1 (configuration not stated) was read as FID counter -5.9, PfM18AAP inh-1 50.8*, Rce1 inh inactive, Kir21 block 0.75, PfM18AAP inh-2 -38.6 and CTSL1 counter 4.0.
`COc1ccccc1N1CCN(C(=O)c2cc(C)on2)CC1` gave FID counter -12.7, PfM18AAP inh-1 4.1, Rce1 inh inactive and Kir21 block 1.21.
Screening CC1SC(=S)N(c2ccc(N(C)C)cc2)C1=O (configuration not stated) returned FID counter -2.9, PfM18AAP inh-1 32.8*, Rce1 inh inactive, Kir21 block -0.21, PfM18AAP inh-2 9.6 and CTSL1 counter -1.2.
`O=C(NCC1CCCN1S(=O)(=O)c1cccs1)c1c(F)cccc1F` (configuration not stated) gave Rce1 inh inactive and Kir21 block -1.68.
COc1ccc(OC)c(C2C(C(=O)c3cccs3)=C(O)C(=O)N2c2cc(C)on2)c1 (configuration not stated) was read as FID counter -9.6, PfM18AAP inh-1 -3.2, Rce1 inh inactive and Kir21 block 0.49.
Screening CC(Sc1nc(-c2ccco2)nc2c1c(=O)n(C)c(=O)n2C)C(=O)O (configuration not stated) returned FID counter -9.4, PfM18AAP inh-1 -12.6, Rce1 inh inactive and Kir21 block -0.16.
Screening CCOC(=O)c1ccc2ncc(C(=O)OCC)c(Nc3ccc(N4CCOCC4)cc3)c2c1 returned FID counter -2.2, PfM18AAP inh-1 -1.3, Rce1 inh inactive and Kir21 block 0.44.
Cn1c(CO)nc2cc(N)ccc21 was read as FID counter -0.5, PfM18AAP inh-1 38.9*, Rce1 inh inactive, Kir21 block 2.44, PfM18AAP inh-2 -45.2 and CTSL1 counter 0.9.
For CN(C)/N=C/c1ccc([N+](=O)[O-])cc1[N+](=O)[O-] the results were FID counter -6.6, PfM18AAP inh-1 33.8*, Rce1 inh inactive, Kir21 block 0.02, PfM18AAP inh-2 -20.4 and CTSL1 counter 1.5.
Screening COCCCn1c(=O)c2ccccc2n2c(=S)[nH]nc12 returned FID counter -9.2, PfM18AAP inh-1 34.6*, Rce1 inh inactive, Kir21 block 1.97, PfM18AAP inh-2 25.1 and CTSL1 counter 2.0.
Screening Cc1ccc(O)c(N=CC2=C(O)c3ccccc3C2=O)c1 returned FID counter 1.2, PfM18AAP inh-1 70.9*, Rce1 inh inactive, Kir21 block -0.29, PfM18AAP inh-2 -15.4 and CTSL1 counter 5.1.
NS(=O)(=O)c1ccc(NC(=S)NC2CC2)cc1 was read as FID counter -1.4, PfM18AAP inh-1 32.3*, Rce1 inh inactive, Kir21 block -0.54, PfM18AAP inh-2 -1.8 and CTSL1 counter -1.5.
COc1cc(C2C(C#N)=C(N)OC3=C2C(=O)CCC3)c([N+](=O)[O-])cc1OC (configuration not stated) was read as FID counter -20.4, PfM18AAP inh-1 39.7*, Rce1 inh inactive, Kir21 block -6.2, PfM18AAP inh-2 -19.9 and CTSL1 counter 2.5.
CCOc1ccc(-c2csc3nc[nH]c(=O)c23)cc1 was read as FID counter -7.9, PfM18AAP inh-1 -14.2, Rce1 inh inactive and Kir21 block 0.36.
For O=C(O)c1ccc(NNC(=S)Nc2cc(C(F)(F)F)ccc2Cl)cc1 the results were FID counter -12.4, PfM18AAP inh-1 35.1*, Rce1 inh inactive, Kir21 block -1.52, PfM18AAP inh-2 -30.2 and CTSL1 counter -3.7.
Oc1ccc(Br)cc1C=Nc1ccc(Cl)cc1 was read as FID counter 5.2, PfM18AAP inh-1 -0.1, Rce1 inh inactive and Kir21 block -0.52.
For O=C(c1ccc(S(=O)(=O)N2CCCC2)cc1)N1CCCCC1 the results were Rce1 inh inactive and Kir21 block -0.02.
Screening O=C(NCCc1ccc(O)c(O)c1)C1COc2ccccc2O1 (configuration not stated) returned FID counter -7.4, PfM18AAP inh-1 80.1*, Rce1 inh inactive, Kir21 block -0.52, PfM18AAP inh-2 62.0* and CTSL1 counter 0.7.
Screening O=C1C=C(Nc2cccc(O)c2)CC(c2ccco2)C1 (configuration not stated) returned FID counter -9.2, PfM18AAP inh-1 44.1*, Rce1 inh inactive, Kir21 block -1.27, PfM18AAP inh-2 -33.9 and CTSL1 counter 2.4.
`Oc1c(Br)cccc1/C=N/c1ncn[nH]1` gave FID counter 0.4, PfM18AAP inh-1 62.6*, Rce1 inh inactive, Kir21 block 0.99, PfM18AAP inh-2 55.1* and CTSL1 counter -0.7.
`Cc1cc(/C=N/n2cnnc2)c(C)n1-c1ccccc1` gave FID counter -6.1, PfM18AAP inh-1 3.6, Rce1 inh inactive and Kir21 block 1.49.
